Source: PubChem BioAssay (NCI)
Compounds without any hit were thinned out: in the full panel of roughly 83,000, 20% have a hit.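 Method: cells in 96-well plates; compound added at one concentration; 48 h incubation; percent growth measured; values under 10 scored active.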 The source made the active and inactive calls.

What was measured:
Test in all cases: NCI-60 one-dose screen, 48 h (100 = growth as untreated, 0 = no growth, -100 = all killed)
Details in all cases: 10 µM unless noted
[1] = test system: SK-MEL-2 melanoma
[2] = test system: EKVX NSCLC
[3] = test system: SN12C renal
[4] = test system: UO-31 renal
[5] = test system: TK-10 renal
[6] = test system: ACHN renal
[7] = test system: CAKI-1 renal
[8] = test system: A498 renal
[9] = test system: CCRF-CEM leukemia
[10] = test system: MOLT-4 leukemia
[11] = test system: SR leukemia
[12] = test system: RPMI-8226 leukemia
[13] = test system: OVCAR-8 ovarian
[14] = test system: OVCAR-5 ovarian
[15] = test system: OVCAR-4 ovarian
[16] = test system: SK-OV-3 ovarian
[17] = test system: IGROV1 ovarian
[18] = test system: OVCAR-3 ovarian
[19] = test system: HS 578T breast
[20] = test system: NCI/ADR-RES ovarian

Measured: growth

Fc1cccc(CNc2c3ccccc3nc3ccccc23)c1F
inactive: [1] 107% | [2] 62.9% | [3] 49% | [4] 40.1% | [5] 89.2% | [6] 30.6% | [7] 45.7% | [9] 62.4% | [10] 28.4% | [11] 38.2% | [12] 52.9% | [13] 50.8% | [14] 73.3% | [15] 49.9% | [16] 75.8% | [17] 52.7% | [18] 86.1% | [19] 87% | [20] 48.5%
active: [8] -0.792%

O=C(NCc1ccccc1)Nc1ccccc1CNc1nc(Nc2ccc(OCCN3CCCC3)cc2)ncc1Cl
inactive: [1] 108% | [2] 99.2% | [3] 101% | [4] 71.7% | [5] 110% | [6] 92.3% | [7] 106% | [8] 77.2% | [9] 20% | [10] 74.1% | [12] 76.1% | [13] 89.9% | [14] 112% | [15] 81.2% | [16] 99.3% | [17] 100% | [18] 104% | [19] 98% | [20] 92.2%
active: [11] 7.02%

Cc1nnc(-n2c(O)cc(=O)n(-c3ccccc3)c2=S)nc1/C=C/c1ccc(N(C)C)cc1
inactive: [1] 55.2% | [2] 66.7% | [3] 65.3% | [4] 17.1% | [5] 28.1% | [6] 62% | [7] 23.4% | [8] 52.1% | [9] 52.5% | [10] 56.1% | [11] 36.2% | [12] 16.1% | [13] 53.3% | [14] 82.7% | [15] 50.3% | [16] 45.6% | [17] 58.1% | [18] 44.3% | [19] 47.8% | [20] 44.6%

Nc1ncnc2c1N=C(c1ccc3c(c1)OCO3)CC(c1ccc([N+](=O)[O-])cc1)N2 (stereo not given)
active: [17] 3.46%
inactive: [1] 60.8% | [2] 87.4% | [3] 84% | [4] 64.1% | [5] 112% | [6] 82.4% | [7] 99.2% | [8] 67.3% | [9] 39.3% | [10] 99.3% | [11] 45.6% | [12] 46.2% | [13] 87.3% | [14] 75.8% | [15] 99% | [16] 86% | [18] 103% | [19] 74% | [20] 82%

Cn1ccnc1C(=O)C(=O)Nc1ccc(CC(=O)Nc2ccccc2)cc1
inactive: [1] 123% | [2] 102% | [3] 103% | [4] 85.7% | [5] 116% | [6] 107% | [7] 93.3% | [8] 103% | [9] 105% | [10] 107% | [11] 106% | [12] 107% | [13] 109% | [14] 101% | [15] 110% | [16] 115% | [17] 103% | [18] 108% | [19] 101% | [20] 103%

CCOC(=O)c1[nH]c(=O)c2c(C)nc(-c3ccccc3)cc2c1O
inactive: [1] 84.8% | [2] 98.8% | [3] 88.8% | [4] 90% | [5] 178% | [6] 110% | [7] 109% | [8] 72.6% | [9] 91.8% | [10] 98.1% | [11] 97% | [12] 93.8% | [13] 109% | [14] 106% | [15] 117% | [16] 108% | [18] 105% | [19] 98.4% | [20] 103%
active: [17] 1.43%

OCCCC1CCN(C(Cc2ccccc2)c2ccccc2)CC1 (stereo not given)
inactive: [1] 52% | [2] 96.2% | [3] 102% | [4] 78.3% | [5] 84.1% | [6] 81.8% | [7] 91.4% | [8] 97.9% | [9] 100% | [10] 99.1% | [11] 120% | [12] 98.3% | [13] 98.5% | [14] 60.2% | [15] 92.3% | [16] 84.9% | [17] 96.8% | [18] 89.2% | [19] 101% | [20] 93.9%

CC12CCC3c4ccccc4CCC3(CO1)C2 (stereo not given)
inactive: [1] 109% | [2] 107% | [3] 98.3% | [4] 117% | [5] 110% | [6] 98.4% | [7] 101% | [8] 78.9% | [9] 86.9% | [10] 89.3% | [11] 99.1% | [12] 97.1% | [13] 103% | [14] 96.3% | [15] 108% | [16] 98.3% | [17] 121% | [18] 115% | [19] 93.5% | [20] 106%

O=C1/C(=C/c2ccc(-c3ccc(Br)cc3)o2)SC(=S)N1CCc1ccc(O)cc1
active: [1] 2.89% | [13] 4.49%
inactive: [2] 77.2% | [3] 69.6% | [4] 39.9% | [5] 87% | [6] 83.9% | [7] 39.1% | [8] 64.7% | [9] 21.7% | [10] 33.6% | [11] 19.2% | [12] 75.7% | [14] 86% | [15] 38.3% | [16] 76.2% | [17] 45.2% | [18] 44.3% | [19] 59.7% | [20] 81.7%

COc1ccc(C(=O)C2C(c3ccc(OC)cc3)CN(C)C23C(=O)Nc2ccccc23)cc1 (stereo not given)
inactive: [1] 96.9% | [2] 91% | [3] 92.1% | [4] 70.3% | [5] 103% | [6] 95.5% | [7] 68.2% | [8] 99.8% | [9] 97.4% | [10] 88.1% | [11] 98% | [12] 88.6% | [13] 95.5% | [14] 88.6% | [15] 83.6% | [16] 91.4% | [17] 80.8% | [18] 97.8% | [19] 93.2% | [20] 76.7%

O=C(CI)NC1Oc2ccccc2-c2oc(=O)c(-c3ccccc3)cc21 (stereo not given)
inactive: [2] 70.4% | [8] 82.1% | [14] 12.8% | [16] 103% | [19] 44.3% | [20] 36.7%
active: [1] -16.4% | [3] -71.2% | [4] -94.7% | [5] -73.5% | [6] -91.3% | [7] -100% | [9] -23.4% | [10] -25.8% | [11] -33.5% | [12] -49.4% | [13] -27.9% | [15] -40.3% | [17] -59% | [18] -95.1%

CN(Cc1ccc(C(F)(F)F)cc1)CC(O)C(=O)Nc1ccc(Cl)cc1 (stereo not given)
inactive: [2] 12.6% | [4] 12.6% | [5] 24.3% | [14] 27.9% | [15] 15.6% | [16] 70.7% | [19] 51.7% | [20] 39.3%
active: [1] -48.1% | [3] -67.6% | [6] -3.15% | [7] -59.6% | [8] -4.42% | [9] -27.4% | [10] -20.9% | [11] -31.3% | [12] -33.7% | [13] 6.23% | [17] 0.563% | [18] -40.7%

O=C(CSc1nc2ccc([N+](=O)[O-])cc2[nH]1)Nc1cccc(C(F)(F)F)c1
inactive: [2] 23.9% | [5] 25.1% | [6] 16% | [9] 19% | [11] 14.5% | [13] 13.8% | [14] 63.5% | [15] 12% | [16] 27.1% | [17] 41% | [18] 20.7% | [19] 24.8% | [20] 21.9%
active: [1] -5.5% | [3] 9.37% | [4] 8.44% | [7] 1.15% | [8] -6.75% | [10] 8.77% | [12] -11.8%
